High-throughput results as filed in PubChem BioAssay.
Compounds with a hit are over-represented: about 2.8% of the library has one in this group of screens.
BRCA1 expr act: qHTS Assay to Identify Small Molecule Activators of BRCA1 Expression. MCF7-BRCA1-FFLuc reporter, luminescence, 48 h; response scale: scaled: vehicle 0%, 10 µM genistein 100%. Potency, µM (doses to about 46.1 µM), most hits filed as activators. actives 1.1% (n = 380,000); note: nearly all actives have a fitted effect of over 80% in size
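Activators of BRCA1 expression were detected as increased firefly luciferase luminescence in engineered MCF7 cells after 48 h compound incubation. Signals were scaled to genistein 10 microM as full activation.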
GLP-1R agonist: qHTS of GLP-1 Receptor Agonists. Potency, µM (titrated, usually from 45.6 µM), most hits filed as activators. actives 0.007% (n = 380,000). HEK293 GLP-1R CRE-luciferase, luminescence, 4-6 h; cells express a hypersensitive GLP-1R form
Target sequence (P43220 whole entry, looked up): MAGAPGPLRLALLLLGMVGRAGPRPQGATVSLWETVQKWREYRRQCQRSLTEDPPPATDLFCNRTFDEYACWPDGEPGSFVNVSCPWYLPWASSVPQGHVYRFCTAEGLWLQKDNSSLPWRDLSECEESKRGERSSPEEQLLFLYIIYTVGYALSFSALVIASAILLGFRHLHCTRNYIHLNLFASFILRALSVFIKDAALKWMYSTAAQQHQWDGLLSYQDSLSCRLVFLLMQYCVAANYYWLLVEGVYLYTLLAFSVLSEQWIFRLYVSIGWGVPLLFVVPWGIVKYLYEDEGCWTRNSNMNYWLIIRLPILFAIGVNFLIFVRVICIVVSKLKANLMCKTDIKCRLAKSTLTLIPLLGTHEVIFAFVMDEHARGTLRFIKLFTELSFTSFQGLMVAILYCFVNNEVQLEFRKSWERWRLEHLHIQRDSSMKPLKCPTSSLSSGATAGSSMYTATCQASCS
GLP1R inv ag: qHTS of GLP-1 Receptor Inverse Agonists (Inhibition Mode); Glucagon-like peptide 1 receptor (Homo sapiens), P43220; HEK293 GLP-1R CRE-luciferase, luminescence, 24 h; GLP-1R form is constitutively active; Potency, µM (series often up to 38.3 µM), most hits filed as inhibitors; actives 1.6% (n = 410,000); note: nearly all actives have a fitted effect of over 55% in size
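Readout was luciferase luminescence, measured 12 min after detection reagent at room temperature. Beforehand, GLP-1R reporter HEK293 cells had sat 12 h, then received compounds for 24 hr at 37 deg C.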
Mito fusion act: qHTS Assay for Small Molecule Inhibitors of Mitochondrial Division or Activators of Mitochondrial Fusion; S. cerevisiae fusion-defective mutant growth rescue, CellTiterGlo 48 h; Potency, µM (doses to about 46.1 µM), hits mostly activators; actives 0.23% (n = 320,000); AID 485298, 2010; note: nearly all actives have a fitted effect of over 45% in size
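Read-out: ATP-based luminescence (CellTiterGlo, 10 min ambient) reporting growth of fusion-defective ts yeast after 48 hours at 37C on glycerol/ethanol YPEG medium in the presence of compound.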
HEK293 tox: qHTS of GLP-1 Receptor Inverse Agonists: Cytotox Screen. Potency, µM (titrated, usually from 38.3 µM), hits mostly inhibitors. actives 0.13% (n = 410,000). HEK293 cAMP-luciferase reporter cells, luminescence, 24 h. AID 624418, 2012;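 note: loss of luciferase light is scored as toxicity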
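Cells in DMEM/10% Nu serum/1% pen-strep, 1536-well format. Pre-incubated 12 h, dosed with 23 nL compound, incubated a further 24 h. Luciferase detection, 12 min at room temp, luminescence.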
Numbers stand for hits; 0 = inactive; ? = inconclusive; - = no result given; ! = a repeat was not active; [ ] = dose if it differs, or a comment. Calls come from the whole dose curve; as a rule, active = well fitted curve in the direction sought with a large enough effect; inconclusive = small, poorly fitted or top-dose-only effect, or another doubt; inactive = no such curve, though single readings can be large; an effect the other way counts as inactive or inconclusive.

SMILES	BRCA1 expr act	GLP-1R agonist	GLP1R inv ag	Mito fusion act	HEK293 tox
COc1ccc(NC(=O)/C=C/c2ccc(Cl)cc2)cc1	-	-	-	5.17µM	-
O=C(COC(=O)c1cc([N+](=O)[O-])ccc1N1CCOCC1)NCc1ccc(Cl)cc1Cl	0	0	11µM	0	0
O=C(O)CSc1nnc(-c2ccc(O)cc2)o1	0	0	0	-	0
Cc1ccc(C(=O)NNC(=O)C2CCN(Cc3ccccc3)CC2)cc1	0	0	0	0	0
Cc1cccc(-c2nc(Nc3cccc(O)c3)c3ccccc3n2)c1	0	0	6.3µM	?	0
COc1ccc(C(=O)NNC(=O)c2cc3cccc(OC)c3oc2=O)cc1	0	0	0[7.66 µM]	0	0[7.66 µM]
O=C(O)c1nc(-c2ccccc2)n(-c2ccc(Cl)cc2)n1	0	0	0	0	0
O=C(COC(=O)Cc1ccccc1F)Nc1ccc(Cl)cn1	0	0	0	0	0
O=C(NNc1ccc(Cl)cc1)c1c(F)cccc1Cl	0	0	?	0	0
O=C(NCc1ccco1)c1cc2c(s1)CCCCC2	11.2µM	0	0	0	0
S=C(Nc1cccc(Br)c1)c1ccccc1	0	0	12.6µM	?	0
O=C(NCc1ccc(F)cc1)Nc1ccccc1	10µM	0	0	0	0
CCCCC(=O)Nc1ccc(C)c(S(=O)(=O)N2CCCCCC2)c1	0	0	?	0	0
Clc1ccc(SCCCCN2CCOCC2)cc1	0	0	0	0	0
O=C1CC(N(CCc2ccccc2)C(=S)Nc2ccccc2)C(=O)N1c1ccc(F)cc1 (centres undefined)	0	0	4.5µM	0	?
O=C(c1ccco1)N1CCN(C(=O)C2CCCc3c2[nH]c2ccc(Cl)cc32)CC1 (centres undefined)	0	0	5µM	0	0
CCOC(=O)/C(=N\Nc1ccccc1Cl)N1CC(C)OC(C)C1 (centres undefined)	0	0	5µM	0	0
Cc1ccc(-c2csc(N3CCN(CCCn4c(-c5ccncc5)nc5ccccc54)CC3)n2)cc1	0	0	?	0	0
CCC12C(=O)C(CC)(C(c3ccccc3)=C1c1ccccc1)[C@@H]1C(=O)N(c3ccccc3)C(=O)C12 (some centres undefined)	0	0	3.2µM	0	0
COc1cccc2sc(=NC(=O)c3ccc(S(=O)(=O)N4CCCCC4)cc3)n(C)c12	0	0	0	-	0
O=C(c1cccc(S(=O)(=O)N2CCCCC2)c1)N1CCc2ccccc21	0	0	?	0	0
Cc1cc(NC(=O)C2CCCN(S(=O)(=O)c3ccc(Br)s3)C2)ccc1Br (centres undefined)	-	-	0	-	0
CCOC(=O)c1cc(N2CCCCC2)nc2ccccc12	0	0	7.9µM	-	0
COc1ccc(/C=C(/C#N)c2nc(-c3cc4ccccc4oc3=O)cs2)cc1	-	-	0	-	0
C=CCOc1ccc(/C=N/Nc2ccccn2)cc1OC	5µM	0	0	0	?
SMILES	BRCA1 expr act	GLP-1R agonist	GLP1R inv ag	Mito fusion act	HEK293 tox
COc1ccc(C2(O)CCN(CC(=O)Nc3nc(-c4ccccc4)cs3)CC2)cc1	0	0	7.1µM	0	0
Cc1cccc(C2c3[nH]c4ccccc4c3CCN2C(=O)c2cc3c([nH]c2=O)CCCC3)n1 (centres undefined)	0	0	?	0	0
COCCn1c(C)cc(/C=C2/NC(=O)N(c3cccc(Cl)c3)C2=O)c1C	7.94µM	0	0	0	0
Cc1ccc(C(C)C)c(OCCCCN2CCNCC2)c1	0	0	2.2µM	0	0
Cc1ccc(-c2ocnc2C(=O)Nc2ccccc2NC(=O)c2ccccn2)cc1	0	0	?	0	1.1µM
OC(c1cc(-c2cccc(Cl)c2)nc2ccccc12)C1CCCCN1 (centres undefined)	0	0	1.4µM	-	10µM
COc1cc(/C=N/n2c(C)n[nH]c2=S)ccc1OCc1ccc(F)cc1	5.6µM	0	0	0	0
COc1ccc(Oc2nc(-c3ccccc3)ncc2S(=O)(=O)c2ccccc2)cc1	0	0	0	0	0
CN1CCN(CCc2nc3cc(NC(=O)c4ccco4)ccc3n2C)CC1	0	0	0	0	0
COc1ccc(-c2ccccc2C2=CC(=O)CC(C)(C)C2=O)cc1	0	0	0	-	0
COc1cccc(-c2cn3nc4c(nc3n2)CCCC4)c1	0	0	2.51µM	0	0
CCn1cnc2cc(NCc3cccs3)ccc21	14µM	0	0	0	0
O=C1NC(c2cccc(Cl)c2)Oc2ccccc21 (centres undefined)	0	0	0	0	0
Clc1cccc(Nc2ncnc3ccc(Br)cc23)c1	0	0	?	0	0
COc1ccc(-c2cnc3c(NC(C)=O)cc(-c4cccc(C(=O)NCCO)c4)cn23)cc1OC	0	?	0	-	0
COC(=O)C1=C(C(=O)OC)[C@@H]2N(Cc3ccccc3)c3ccccc3[C@@]23C[C@@H](C(=O)OC)N(C(=O)c2cccs2)C3=N1	0	0	?	0	0
Cc1ccc(/C=C/c2nnc(-c3cccs3)o2)cc1	?	0	0	0	0
CN1CCN(CC(=O)Nc2nc(-c3ccccc3)cs2)CC1	0	0	?	0	0
Cc1ccc(-c2nc(N)sc2CC(=O)OCC(=O)N2C(C)CCCC2C)cc1 (centres undefined)	0	0	?	0	0
CC1CCCN(c2ccc3nc4ccccc4c(=O)n3n2)C1 (centres undefined)	0	0	5µM	0	0
O=C(OCc1cccc(Cl)c1)c1cc([N+](=O)[O-])ccc1N1CCOCC1	0	?	?	0	0
COC(=O)c1c(NC(=O)C(Cl)Cl)sc2c1C(C(=O)OC)CC2 (centres undefined)	0	0	?	0	0
C#CCNc1cc(C)nc2ncnn12	0	0	0	0	0
CCOc1ccc(NC(=S)NNC(=S)Nc2cccc(C(F)(F)F)c2)cc1	0	0	?	0	0
COc1ccc(/C(C)=N/NC(=S)Nc2cc(C)ccc2C)cc1	0	0	?	0	3.5µM
SMILES	BRCA1 expr act	GLP-1R agonist	GLP1R inv ag	Mito fusion act	HEK293 tox
CCC/C=C/c1ccc(CN2C(C(C)C)C(=O)N(Cc3cn(CCC4OCCO4)nn3)CCS2(=O)=O)cc1 (centres undefined)	0	0	10µM	-	0
O=C(Cc1ccc(Cl)cc1)Nc1cccc(S(=O)(=O)N2CCCCC2)c1	0	0	?	0	0
Cc1cc(NC(=S)N(Cc2ccc(Cl)cc2)Cc2ccc(C(=O)O)cc2)ccc1Cl	0	0	8.91µM	0	0
COc1cc2ncnc(Nc3cccc(Cl)c3)c2cc1OC	0	-	-	3.3µM!	-
O=C(c1cnn2ccccc12)N(Cc1ccco1)C1CCCC1	0	0	3.55µM	0	?
O=C(Nc1ccon1)c1cc2c(s1)CCCC2	?	0	0	0	0
